Compounds with a hit are over-represented: about 27% of the library has one in this group of screens.
CYP2C9 act: increases human cytochrome P450 2C9 activity; P11712; recombinant CYP2C9, luciferin-H conversion, luminescence; active compounds read high; factor 1 = untreated enzyme, 0 = blocked; activation factor at 5 µM; 96,000 tested, 1.4% active; AID 1024;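 active = activation factor of 2 or more for CYP2C9 at a 5 µM dose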;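 also: 0 = sulfaphenazole-blocked wells and 1 = vehicle-only wells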
Target sequence (P11712 whole entry, looked up): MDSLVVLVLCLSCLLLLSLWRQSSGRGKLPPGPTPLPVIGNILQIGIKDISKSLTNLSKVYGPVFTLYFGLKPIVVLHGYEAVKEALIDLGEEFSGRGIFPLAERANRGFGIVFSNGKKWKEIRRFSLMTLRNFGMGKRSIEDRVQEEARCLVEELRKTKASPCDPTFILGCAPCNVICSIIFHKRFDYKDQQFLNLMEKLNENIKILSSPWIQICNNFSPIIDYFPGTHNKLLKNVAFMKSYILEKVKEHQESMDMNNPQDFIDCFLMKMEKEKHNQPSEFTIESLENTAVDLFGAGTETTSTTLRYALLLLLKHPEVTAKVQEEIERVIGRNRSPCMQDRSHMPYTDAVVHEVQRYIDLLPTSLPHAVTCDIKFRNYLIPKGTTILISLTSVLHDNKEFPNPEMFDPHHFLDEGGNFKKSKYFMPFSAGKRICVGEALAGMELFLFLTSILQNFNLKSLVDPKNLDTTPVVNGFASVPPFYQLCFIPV
CYP2C19 inh: blocks human cytochrome P450 2C19; P33261; inhibition, % at 5 µM; 96,000 tested, 21% active; CYP2C19 Supersomes, luciferin-H EGE luminescence, 30 min;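 active = CYP2C19 inhibition above a set limit at 5 µM in the primary screen, cut at about 50% in these data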;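 also: plate controls were negative control wells for no effect and 2.5 mM tranylcypromine positive control for full effect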
CYP2C19 act: increases human CYP2C19 enzyme activity | activation factor at 5 µM | recombinant CYP2C19, luciferin-H EGE luminescence; active compounds read high; 0 = fully inhibited enzyme, 1 = untreated enzyme | P33261 | 96,000 tested, under 10 active;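 active = activation factor of at least 2 at 5 µM in the primary screen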;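 also: 0 = wells with 2.5 mM tranylcypromine and 1 = vehicle-only wells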
Cav32 inh: blocks human Cav3.2 T-type calcium channel. O95180. Cav3.2-expressing cells, Fluo-4 calcium fluorescence FDSS; active compounds read low. B-score at 10 µM. 100,000 tested, 4% active;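 active = single-dose well whose peak fluorescence ratio is a statistical outlier from its plate by either plate-standardised score or position-corrected B-score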
CYP2C9 inh: inhibitors of human CYP2C9. P11712. inhibition, % at 5 µM. CYP2C9 Supersomes, luciferin-H conversion, luminescence. 96,000 tested, 20% active;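 active = blocking of liver enzyme CYP2C9 beyond about 50% at 5 µM, limit read from the data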
An asterisk follows results filed as active; x = no result shown.

SMILES | CYP2C9 act | CYP2C19 inh | CYP2C19 act | Cav32 inh | CYP2C9 inh
Cc1ccc(N2C(=O)c3ccccc3C2Nc2cccnc2)nc1 (stereo not drawn) | 1 | 16 | 0.8 | 0.0086 | -1
CCOC(=O)c1cnc2ccccc2c1NCCc1ccc(OC)c(OC)c1 | 0.2 | 75* | 0.3 | -2.5 | 83*
CC(C)[C@H](N)c1nnc(SCc2ccc(Cl)cc2)o1 | 0.8 | 96* | 0 | 0.3 | 15
CC(C(=O)N=c1sc2ccccc2n1C)N1C(=O)C2CC=CCC2C1=O (stereo not drawn) | 0.4 | 80* | 0.2 | 1.4 | 58*
C=CCn1c(=O)c2ccccc2n2c(SCc3c(C(=O)OCC)oc4ccccc34)nnc12 | 0.4 | 59* | 0.4 | 0.35 | 60*
C/C(N)=C(/C#N)C(=O)CSc1nnc(SCc2ccc(Cl)cc2)s1 | 0.3 | 31 | 0.7 | -0.54 | 71*
Cc1ccc(S(=O)(=O)NCC(=O)N(CC(=O)NCC2CCCO2)Cc2ccccc2)cc1 (stereo not drawn) | 1 | 30 | 0.7 | -0.65 | 1
CCC(=O)Nc1ccc(C(=O)OCc2ccccc2Cl)cc1 | 1.6 | 57* | 0.4 | -0.89 | -63
COC(=O)c1cccc(Nc2cc(C)nc(-c3ccccc3O)n2)c1 | 0.9 | -8 | 1.1 | -1.2 | 9
Cc1ccccc1N1CCN(CCN2C(=O)CC(=C3c4ccccc4-c4ccccc43)C2=O)CC1 | x | x | x | -0.28 | x
CSC1=C(C#N)C(c2ccccc2Cl)C2=C(CCCC2=O)N1 (stereo not drawn) | 0.7 | 5 | 0.9 | x | 30
CC(C)CCn1c(Cl)nc2c1c(=O)n(C)c(=O)n2C | 1 | 55* | 0.5 | -1.8 | 2
CCOC(=O)Cn1nc(C)n(-c2ccc(C(C)C)cc2)c1=O | 0.8 | 11 | 0.9 | 0.53 | 19
CC(=O)NC(Cc1c[nH]c2ccccc12)C(=O)N1CCc2ccccc2C1 (stereo not drawn) | 0.5 | 75* | 0.2 | 0.55 | 47
O=C(Nc1ccccc1C(F)(F)F)C1CC(=O)N(c2ccccc2F)C1 (stereo not drawn) | 0.9 | 16 | 0.8 | 1.5 | 13
CC1CCCC(C)N1C(=O)CSc1nnc(-c2c[nH]c3ccccc23)o1 (stereo not drawn) | 1.1 | 28 | 0.7 | 2.2 | -8
COc1ccc(C(c2nnnn2CS(=O)(=O)c2ccc(C)cc2)N2CCN(Cc3ccccc3)CC2)cc1 (stereo not drawn) | x | x | x | -0.55 | x
Cc1cc2nc(C)n3c4ccccc4nc3n2n1 | 1.1 | -13 | 1.1 | 0.39 | -12
COc1ccc2cc3c(N)nn(C(=O)Cc4ccccc4OC)c3nc2c1 | 0.3 | 78* | 0.2 | -0.24 | 75*
C#CCNC(=O)C1=C[C@H](c2ccccc2)[C@@H](CCCO)[C@H](OCC)O1 | x | x | x | 1.1 | x
Cc1noc(C)c1C(=O)N1CCc2ccccc21 | 1.1 | 5 | 1 | 0.49 | -13
CCOC(=O)N1CCN(C(=O)CS(=O)Cc2nc(-c3ccc(C)cc3)oc2C)CC1 (stereo not drawn) | 0.7 | 10 | 0.9 | -0.04 | 27
CS(=O)(=O)N1CCC(C(=O)Nc2ccccc2Sc2ccccc2)CC1 | 0.8 | 26 | 0.7 | x | 18
CC(=O)Nc1ccc(S(=O)(=O)N2CCC(c3nc4ccc(C)cc4[nH]3)CC2)cc1 | 0.8 | 28 | 0.7 | 0.8 | 23
CCOC(=O)c1c(NC(=O)C2c3ccccc3Oc3ccccc32)sc(C(=O)N(CC)CC)c1C | 0 | 39 | 0.6 | -0.052 | 98*
SMILES | CYP2C9 act | CYP2C19 inh | CYP2C19 act | Cav32 inh | CYP2C9 inh
COc1cc(C2C(C#N)=C(N)N(Nc3ccccc3)C3=C2C(=O)CC(C)(C)C3)ccc1OCc1cccc(F)c1 (stereo not drawn) | 0 | 68* | 0.3 | 0.055 | 96*
CCCCC(c1nnnn1CCOC)N1CCN(c2cccc(OC)c2)CC1 (stereo not drawn) | 0.5 | 70* | 0.3 | 0.055 | 54*
CC(C)C(=O)Nc1cccc(-c2cn3ccsc3n2)c1 | 0.9 | -3 | 1 | -0.18 | 7
Cc1cc(NC(=O)CCC(=O)N(CC(=O)NCC2CCCO2)c2ccc3c(c2)OCCO3)no1 (stereo not drawn) | x | x | x | -0.052 | x
Cc1occc1C(=O)OCC(=O)Nc1ccc(F)cc1 | 0.7 | 86* | 0.1 | 0.13 | 32
Cc1nnc(NC(=O)CSc2nnc(CNC(=O)c3ccccc3)n2-c2ccccc2)s1 | 1.1 | -10 | 1.1 | 0.7 | -8
Cc1ccc(C(=O)/C=C/c2cn(CN3CCN(C)CC3)c3ccccc23)cc1 | 0.2 | 32 | 0.7 | -1.2 | 79*
CC1CCc2nc(NC(=O)CN3CCN(c4ccccc4)CC3)sc2C1 (stereo not drawn) | 0.9 | 8 | 0.9 | -2.1 | 8
O=C(CSCc1cnn(-c2ccccc2)c1-n1cccc1)NCC1CCCO1 (stereo not drawn) | 0.2 | 80* | 0.2 | 1.2 | 79*
COc1nonc1NC(=O)CSc1nc2ccccc2[nH]1 | 0.8 | 28 | 0.7 | 0.62 | 23
O=C1c2ccccc2C(=O)N1CCCCN(C(=O)c1cccc([N+](=O)[O-])c1)c1ccc(Cl)cc1 | 0.4 | 69* | 0.3 | 0.47 | 61*
O=C(NCc1cccnc1)C1COc2ccccc2O1 (stereo not drawn) | 1 | 32 | 0.7 | 0.72 | 3
O=Cc1c(Sc2ccccn2)nc2ccccn2c1=O | x | x | x | 0.0052 | x
CC(=O)c1ccc(N2CCN(c3ccc(S(=O)(=O)N4CCN(C)CC4)cn3)CC2)cc1 | 1 | -10 | 1.1 | -0.57 | 4
CCOC(=O)C1CCN(CC(=O)Nc2c(C(=O)OC)[nH]c3cccc(Cl)c23)CC1 | 0.8 | 23 | 0.8 | 0.12 | 19
COc1ccc(C2C3=C(CC(c4ccco4)CC3=O)Nc3ccccc3N2C(C)=O)cc1 (stereo not drawn) | 0.2 | 48 | 0.5 | 0.17 | 81*
CN1CC=C2C(C#N)=C(N)C(C#N)(C#N)C(c3cccc(Cl)c3Cl)C2C1 (stereo not drawn) | 0.1 | 93* | 0.1 | -0.24 | 91*
C=CC[C@]12CC=CC(=O)[C@@]1(O)O[C@H](c1ccc(OC)c(OC)c1)[C@H]2C | x | x | x | 0.15 | x
COc1ccc(NC(=O)c2ccc(CNc3c(NC4CCCCC4)c(=O)c3=O)cc2)c(OC)c1 | 0.3 | 15 | 0.9 | -0.31 | 70*
Cc1ccc(N(CCCCN2C(=O)c3ccccc3C2=O)C(=O)c2cccs2)cc1 | 0.3 | 61* | 0.4 | -5.8* | 66*
COc1ccc(CNC(=O)NCc2ccc(OC)c(OC)c2)cc1OC | 0.9 | 16 | 0.8 | 0.21 | 15
CCOC(=O)c1ccc(NC(=O)C2(c3ccccc3)CCOCC2)cc1 | x | x | x | -2 | x
Cc1ccc(SCc2[nH]nc3c2C(c2cccnc2)C(C#N)=C(N)O3)cc1 (stereo not drawn) | 0.2 | 31 | 0.7 | 1.3 | 78*
COc1cccc(-n2nnc3c(=O)n(CC(=O)N4CCC(Cc5ccccc5)CC4)cnc32)c1 | 1.1 | -6 | 1.1 | 0.62 | -10
Cc1ccc(C)c(S(=O)(=O)C(C#N)c2nc3ccccc3nc2N2CC(C)OC(C)C2)c1 (stereo not drawn) | 0 | 52* | 0.5 | -5.7* | 99*
SMILES | CYP2C9 act | CYP2C19 inh | CYP2C19 act | Cav32 inh | CYP2C9 inh
CC(C)CSc1nc(N2CCOCC2)c2c(c1C#N)CC(C)(C)SC2 | 0.1 | 26 | 0.7 | -1.8 | 87*
O=C(COC(=O)c1ccccc1OCc1ccccc1Cl)NC1CC1 | 0.5 | 53* | 0.5 | -0.052 | 45
Cc1ccc2c(c1)[nH]c1c(N3CCN(Cc4ccc5c(c4)OCO5)CC3)ncnc12 | 0.1 | 82* | 0.2 | x | 93*
O=c1c2ccccc2[nH]c(=S)n1CC1CCCO1 (stereo not drawn) | x | x | x | 0.5 | x
COc1cc(/C=N/n2cnnc2)ccc1OCCSc1ccc(C)cc1 | 0.5 | 80* | 0.2 | -0.11 | 54*
CC1=C(C(=O)NC2CCCCC2C)C2(CCC(C)CC2)OC1=O (stereo not drawn) | 0.5 | 91* | 0.1 | -0.014 | 48

Screens (PubChem)
